Results on 40 molecules are retold here after PubChem BioAssay (NCATS).

Records with an inconclusive call do not appear. Entries that show only a call come without a potency. Active and inactive are the calls of the source. Calls follow the shape of the dose curve; as a rule, active = well fitted cell-killing curve with a large enough effect; inconclusive = small, poorly fitted or top-dose-only effect; inactive = flat fitted curve, though single readings scatter.
Potency is read from the fitted curve at half-maximal effect.

This assay can be described thus: qHTS of pediatric cancer cell lines to identify multiple opportunities for drug repurposing: Primary screen for U-2 OS cells (AID 1347096). Also: nearly all actives have a fitted effect of over 50% in size. Particulars: U-2 OS viability, CellTiter-Glo luminescence, 48 h; series mostly up to 46 µM. From the text:
Drug repurposing or repositioning has been offered as a strategy for drug development in oncology programs. This approach has special potential for childhood cancers and other rare or orphan diseases, where the expected return on new drug development has been a disincentive to pharmaceuticals.
In this project we exploit the poly-pharmacology of drugs to discover new indications via phenotypic screening of a panel of 19 well-characterized cell lines derived from solid tumors seen in children and adolescents. The goal is to identify approved drugs with previously unrecognized anticancer properties that has the potential to reveal new mechanisms and biological processes involved in carcinogenesis or drug resistance. We employed a titration-based paradigm (quantitative high-throughput screening or qHTS), where all compounds were tested at multiple concentrations for their effect on cell viability. Concentration-response curves (CRCs) were derived directly from the primary screen, and both potency and efficacy values were used to identify compounds with robust bioactivity profiles. We screened the NIH Chemical Genomics Center (NCGC) Pharmaceutical Collection (NPC) and Mechanism Interrogation Plate (MIPE) small molecule collections of approved and investigational compounds against these cell lines; and measured metabolically active cells after 48 hours of compound treatment as a proxy for cell viability.
Assay Submitter: Nathalia J. Martinez, National Center for Advancing Translational Sciences, National Institutes of Health, Rockville, MD, USA; email: natalia.martinez@nih.gov
[1] Shen, M et al. Quantitative high-throughput phenotypic screening of pediatric cancer cell lines identifies multiple opportunities for drug repurposing. Oncotarget 2017 Dec 19;9(4):4758-4772. PMID 29435139.
The cells were obtained from University of North Carolina (UNC), Pediatric Preclinical Testing Program (PPT), and Coriell Institute (CI).
qHTS cell viability assay:
Cells were assayed in growth media at a density of 500-1,000 cells/well. Five microliters of cells were dispensed into 1,536-well, white, solid-bottom, TC-treated plates (Greiner Bio One) using a multidrop dispenser and incubated at 37 degrees C, 5% CO2, under a humidified atmosphere for 5 hours. Twenty-three nanoliters of compounds and controls (neutral control DMSO or positive control bortezomib at final concentration of 2.3 µM) were subsequently transferred by Kalypsys pintool. For primary screens, the MIPE collection was tested at 11-point dilutions (final concentrations range from 0.78 nM to 46 µM) and the NPC collection at 8-point dilutions (final concentrations range from 0.59 nM to 46 µM). Compounds tested in follow-up screens were assayed at 11-point dilutions. Cells were incubated for 48 hours, followed by addition of 3 µL of CellTiter-Glo (Promega). After a 15 min incubation at room temperature, samples were analyzed for luminescence intensity using a ViewLux High-throughput CCD imager equipped with clear filters.
Take `CNC[C@H](O)[C@@H](O)[C@H](O)[C@H](O)CO`: the Potency result was “inactive”.
Regarding `CC(C)C[C@@H]1[C@H](c2ccccc2)OC(=O)N1CCCN1CCCCCC1`, the Potency entry was “inactive”.
For `Cc1ccc(-c2ccccc2C#N)cc1` the value was “inactive”; for `Cc1cccc(OCC(O)CNC(C)(C)C)c1C` (stereo not given), “inactive”; for `C/C(=N/NC(=O)c1ccncc1)C(=O)O`, “inactive”.
As for `Nc1cccc2c(N)cccc12`, the Potency entry was “inactive”.
As to `CN1[C@@H]2CC[C@H]1CC(NC(=O)n1c(=O)[nH]c3ccccc31)C2` (stereo not given in full), the Potency result was “inactive”.
Turning to `Nc1ccc(O)cc1`, the Potency result was “inactive”.
With `CN1CCN(N)CC1`, the Potency entry was “inactive”.
On to `CN1C(=O)c2ccccc2C1=O`, for which the Potency result was “inactive”.
In the case of `N=C(N)c1ccc(OCCCOc2ccc(C(=N)N)cc2)cc1`, the Potency result is “inactive”.
For `O=C(O)c1ccccc1S` the value was “inactive”.
In the case of `CC(=O)Nc1c(I)c(NC(C)=O)c(I)c(C(=O)O)c1I`, the Potency result was “inactive”.
For `Cc1cccc(N(C)C(=S)Oc2ccc3c(c2)CCC3)c1` the value was “inactive”; for `NC(=O)NS(=O)(=O)c1ccc(Cl)cc1`, “inactive”.
For `CC(C)NC(=O)c1ccc(C=O)cc1` the value was “inactive”; for `C[C@H](CN1CCCC1)C(=O)c1ccc(C(F)(F)F)cc1`, “inactive”.
Consider `CC1CCCCN1CCCOC(=O)c1ccc(OC2CCCCC2)cc1` (stereo not given), for which the Potency result was “inactive”.
For `CCCCCCCCCCCCCCCCCCN(C)C` the value was “inactive”; for `CCOc1c(N2CCOCC2)cnn(C)c1=O`, “inactive”; for `CCCCC(=O)OCC(=O)[C@H]1[C@H](C)C[C@H]2[C@@H]3C[C@H](F)C4=CC(=O)C=C[C@]4(C)[C@@]3(F)[C@@H](O)C[C@@]21C`, “inactive”.
For `CC(Oc1c(Cl)cccc1Cl)C1=NCCN1` (stereo not given), the Potency entry was “inactive”.
Consider `O=C(O)Cn1c(=O)n(Cc2ccc(Br)cc2F)c(=O)c2ccc(Cl)cc21`, for which the Potency entry is “inactive”.
For `CCc1cc(S(=O)(=O)O)c2cc(C(C)C)cccc1-2`, the Potency entry is “inactive”.
For `CO[C@@]1(NC(=O)CSC[C@@H](N)C(=O)O)C(=O)N2C(C(=O)O)=C(CSc3nnnn3C)CS[C@@H]21` the value was “inactive”; for `O=C(OCC(COC(=O)c1cccnc1)(COC(=O)c1cccnc1)COC(=O)c1cccnc1)c1cccnc1`, “inactive”; for `Cc1ccc(/C=N/n2c(-c3ccccc3)csc2=S)cc1`, “inactive”.
Consider `O=C(CCCCCCCCC#CI)Oc1ccccc1`, for which the Potency entry was “inactive”.
As for `NC(=O)NC1N=C([O][Al])NC1=O` (stereo not given), the Potency entry was “inactive”.
Turning to `Oc1ccccc1-c1nnco1`, the Potency entry was “inactive”.
`Cc1oc(-c2ccccc2)nc1CCC(=O)c1ccc(CC2SC(=O)NC2=O)cc1` (stereo not given): the Potency entry is “inactive”.
For `CC(C)(C)c1cc(C=O)cc(C(C)(C)C)c1O` the value was “inactive”; for `Cc1ccc(C(=O)Oc2ccc(C(O)CNC(C)(C)C)cc2OC(=O)c2ccc(C)cc2)cc1` (stereo not given), “inactive”.
In the case of `O=C(O)c1ccc(OCCN2CCCCC2)cc1`, the Potency entry is “inactive”.
With `OC1(c2ccc(Cl)c(C(F)(F)F)c2)CCN(CCCC(c2ccc(F)cc2)c2ccc(F)cc2)CC1`, the Potency is 21.1 µM (active).
For `O=C1CCCc2c(O)cccc21` the value was “inactive”; for `CO/N=C(/C(=O)N[C@@H]1C(=O)N2C(C(=O)[O-])=C(C[n+]3ccn4ncccc43)CS[C@H]12)c1nsc(N)n1`, “inactive”.
For `CCOC(=O)NNc1nncc2ccccc12` the value was “inactive”; for `CC(C)=CCC/C(C)=C/CC/C(C)=C/C(=O)OCC(=O)[C@@]1(O)CC[C@H]2[C@@H]3CCC4=CC(=O)C=C[C@]4(C)[C@H]3[C@@H](O)C[C@@]21C`, “inactive”; for `COc1cc2nc(Cl)nc(N)c2cc1OC`, “inactive”.
